Assay results published in PubChem BioAssay (NCATS).
Results filed as inconclusive are left out. Unmarked numbers belong to inactive results. Activity calls are given as the source filed them. Calls follow the shape of the dose curve; as a rule, active = well fitted cell-killing curve with a large enough effect; inconclusive = small, poorly fitted or top-dose-only effect, or effect the other way; inactive = no such curve, though single readings can be large or run the other way.

How the values were obtained:
[1] = Quantitative High-Throughput drug screen in 47 multiple myeloma cell lines against the NCATS MIPE library collection: MM1R_ATCC cell viability assay (AID 1918981); also: nearly all actives have a fitted effect of over 35% in size
In short: (§1)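 Readout: median RLU from CellTiter-Glo after 5 min at room temperature. Preceding step was 48 h drug treatment of 500 cells/well at 37 °C, 5% CO2, with DMSO-only and media-only control wells.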

[2] = Quantitative High-Throughput drug screen in 47 multiple myeloma cell lines against the NCATS MIPE library collection: LP1_DSMZ cell viability assay (AID 1918982); also: nearly all actives have a fitted effect of over 35% in size
In short: as §1

[3] = Quantitative High-Throughput drug screen in 47 multiple myeloma cell lines against the NCATS MIPE library collection: OCIMY7_PLB cell viability assay (AID 1918987); conditions: OCI-MY7 myeloma viability, CellTiter-Glo ATP, 48 h; viability (% of DMSO): at 45.8 µM (top of the series); also: nearly all actives have a fitted effect of over 65% in size
In short: as §1

[4] = Quantitative High-Throughput drug screen in 47 multiple myeloma cell lines against the NCATS MIPE library collection: OCIMY5_PLB cell viability assay (AID 1918988); also: nearly all actives have a fitted effect of over 65% in size
In short: as §1

[5] = Quantitative High-Throughput drug screen in 47 multiple myeloma cell lines against the NCATS MIPE library collection: SKMM1_PLB cell viability assay (AID 1919863); conditions: SKMM1 myeloma viability, CellTiter-Glo ATP, 48 h; viability: hits give low values; also: nearly all actives have a fitted effect of over 35% in size
In short: as §1

[6] = Quantitative High-Throughput drug screen in 47 multiple myeloma cell lines against the NCATS MIPE library collection: U266_ATCC cell viability assay (AID 1919864); also: nearly all actives have a fitted effect of over 35% in size;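 as to viability (% of DMSO control): 0% = media-only wells without cells and 100% = DMSO-only wells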
In short: as §1

[7] = Quantitative High-Throughput drug screen in 47 multiple myeloma cell lines against the NCATS MIPE library collection: XG6_PLB cell viability assay (AID 1919865); also: nearly all actives have a fitted effect of over 40% in size;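 as to viability (% of control): 100% = DMSO-only wells and 0% = media-only wells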
In short: as §1

[8] = Quantitative High-Throughput drug screen in 47 multiple myeloma cell lines against the NCATS MIPE library collection: XG1_PLB cell viability assay (AID 1919866); also: nearly all actives have a fitted effect of over 35% in size
In short: as §1

[9] = Quantitative High-Throughput drug screen in 47 multiple myeloma cell lines against the NCATS MIPE library collection: VP6_DJ cell viability assay (AID 1919867); also: nearly all actives have a fitted effect of over 40% in size;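 as to viability (% of DMSO): 100% = DMSO-only wells and 0% = wells with media alone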
In short: as §1

[10] = Quantitative High-Throughput drug screen in 47 multiple myeloma cell lines against the NCATS MIPE library collection: PCM6_Riken cell viability assay (AID 1919870); also: nearly all actives have a fitted effect of over 30% in size;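 as to viability (% of control): 100% = DMSO-only wells and 0% = media-only wells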
In short: as §1

[11] = Quantitative High-Throughput drug screen in 47 multiple myeloma cell lines against the NCATS MIPE library collection: OPM2_DSMZ cell viability assay (AID 1919872); also: nearly all actives have a fitted effect of over 30% in size
In short: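 Relative luminescence from CellTiter-Glo served as the viability signal, referenced to DMSO-treated (100%) and cell-free medium (0%) controls. Treatment lasted 48 hours at 37C with 500 cells per well.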

[12] = Quantitative High-Throughput drug screen in 47 multiple myeloma cell lines against the NCATS MIPE library collection: KMS28BM_JCRB cell viability assay (AID 1919874); also: nearly all actives have a fitted effect of over 35% in size
In short: as §1

[13] = Quantitative High-Throughput drug screen in 47 multiple myeloma cell lines against the NCATS MIPE library collection: L363_DSMZ cell viability assay (AID 1918984); conditions: L363 myeloma viability, CellTiter-Glo ATP luminescence, 48 h; viability (% of control): at 45.8 µM (top of the series); also: nearly all actives have a fitted effect of over 40% in size
In short: as §1

[14] = Quantitative High-Throughput drug screen in 47 multiple myeloma cell lines against the NCATS MIPE library collection: KMS34_JCRB cell viability assay (AID 1918985); also: nearly all actives have a fitted effect of over 40% in size
In short: as §1

[15] = Quantitative High-Throughput drug screen in 47 multiple myeloma cell lines against the NCATS MIPE library collection: PE2_PLB cell viability assay (AID 1919869); also: nearly all actives have a fitted effect of over 35% in size;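 as to viability (% of control): 100% = DMSO-only wells and 0% = cell-free media-only wells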
In short: as §1

[16] = Quantitative High-Throughput drug screen in 47 multiple myeloma cell lines against the NCATS MIPE library collection: RPMI8226_ATCC cell viability assay (AID 1919871); also: nearly all actives have a fitted effect of over 30% in size
In short: as §1

[17] = Quantitative High-Throughput drug screen in 47 multiple myeloma cell lines against the NCATS MIPE library collection: KMS11_JCRBsus cell viability assay (AID 1919873); also: nearly all actives have a fitted effect of over 50% in size;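 as to viability (% of control): 100% = DMSO-only wells and 0% = media-only wells without cells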
In short: as §1

[18] = Quantitative High-Throughput drug screen in 47 multiple myeloma cell lines against the NCATS MIPE library collection: UTMC2_PLB cell viability assay (AID 1919868); conditions: CellTiter-Glo ATP luminescence, 48 h; viability (% of DMSO control): at 45.8 µM (top of the series); also: nearly all actives have a fitted effect of over 55% in size;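 as to viability (% of DMSO control): 100% = DMSO-only wells and 0% = media-only wells without cells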
In short: as §1

[19] = Quantitative High-Throughput drug screen in 47 multiple myeloma cell lines against the NCATS MIPE library collection: OPM1_PLB cell viability assay (AID 1918989); also: nearly all actives have a fitted effect of over 40% in size;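 as to viability (% of control): 100% = DMSO-only wells and 0% = media-only wells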
In short: as §1
Potency is read from the fitted curve at half-maximal effect.

Row | Compound | Potency [1] | Potency [2] | Potency [3] | Potency [4] | viability [5] [%] | Potency [6] | Potency [7] | Potency [8] | Potency [9] | Potency [10] | Potency [11] | Potency [12] | Potency [13] | Potency [14] | Potency [5] | Potency [15] | Potency [16] | Potency [17] | Potency [18] | Potency [19]
1 | COc1cc(CNC(=O)CCCCC=CC(C)C)ccc1O | inactive | inactive | 14.8 µM (active) | inactive | 120 | inactive | 13.2 µM (active) | inactive | inactive | inactive | inactive | inactive | – | – | – | – | – | – | – | –
2 | C[C@@H]1[C@H](C)CC[C@]2(C(=O)O)CC[C@]3(C)C(=CC[C@@H]4[C@@]5(C)CC[C@H](O)C(C)(C)[C@H]5CC[C@]43C)[C@@H]12 | 21.5 µM (active) | 48.1 µM (active) | – | 1.52 µM (active) | – | – | – | 1.36 µM (active) | – | 12.1 µM (active) | 42.9 µM (active) | – | inactive | 34 µM (active) | 24.1 µM (active) | inactive | 27 µM (active) | inactive | – | –
3 | CCCCOCCOc1nc(-c2ccc(C(=O)O)c(F)c2)sc1C | inactive | inactive | – | 14.8 µM (active) | 118 | – | – | – | – | – | inactive | inactive | inactive | – | – | – | 10.5 µM (active) | inactive | – | –
4 | COc1nc(C)cnc1NS(=O)(=O)c1cccnc1-c1ccc(-c2nnco2)cc1 | inactive | inactive | – | – | 126 | inactive | inactive | – | inactive | inactive | inactive | inactive | inactive | – | – | inactive | inactive | – | inactive | –
5 | Clc1ccc(C2(c3ccc(-c4cn[nH]c4)cc3)CCNCC2)cc1 | 10.5 µM (active) | 23.5 µM (active) | 1.05 µM (active) | 16.6 µM (active) | – | – | 3.72 µM (active) | 18.7 µM (active) | 13.2 µM (active) | 6.62 µM (active) | 26.4 µM (active) | 16.6 µM (active) | 2.35 µM (active) | – | – | 11.8 µM (active) | – | – | 0.148 µM (active) | 2.35 µM (active)
6 | CC(C)C[C@H](NC(=O)c1cc2ccccc2s1)C(=O)N1CCN(C(=O)[C@H](CO)NS(=O)(=O)c2ccc(Cl)cc2Cl)CC1 | 18.7 µM (active) | 26.4 µM (active) | 23.5 µM (active) | 20.9 µM (active) | – | 23.5 µM (active) | – | – | 18.7 µM (active) | 23.5 µM (active) | – | 20.9 µM (active) | – | – | – | 23.5 µM (active) | – | – | – | 20.9 µM (active)
7 | CC[C@H](C=C[C@@H](C)[C@H]1CC[C@H]2[C@@H]3CC=C4C[C@@H](O)CC[C@]4(C)[C@@H]3CC[C@]12C)C(C)C | inactive | inactive | – | – | 119 | inactive | 1.02 µM (active) | 1.02 µM (active) | – | 0.575 µM (active) | inactive | – | inactive | inactive | – | 0.0575 µM (active) | inactive | 5.12 µM (active) | – | inactive
